Screening results: PubChem, several laboratories
Only some compounds are listed: those with a hit (about 4.6% of all), similar ones and a draw of the others.
GRIN3A LBD mod = modulators (binders) of human NR3A ligand-binding domain. NR3A LBD differential scanning fluorimetry, Tm shift; 0% = protein alone, 100% = glycine-bound protein. hit rate 2.5% among 340,000. Tm shift relative to glycine control, % at 25 µM;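 active = melting temperature shift of at least 10% of the positive control shift, at one fixed dose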
FAS-TE inh = inhibitors of human fatty acid synthase thioesterase domain | AID 602261 | P49327 | hit rate 0.67% among 360,000 | inhibition, % at 15 µM | recombinant FAS-TE, OMFH fluorogenic substrate, fluorescence endpoint;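 active = compounds whose normalised, plate-corrected inhibition of enzyme fluorescence in the single-dose primary screen is 50% or more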;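 note: 0% = DMSO with enzyme and 100% = substrate without enzyme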
proKLK7 act = activators of human kallikrein-7 zymogen; P49862; purified proKLK7, EDANS-DABCYL substrate fluorescence; 100% is mature enzyme control, 0% vehicle; activation, % at 7 µM; hit rate 0.9% among 370,000; AID 652039;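 active = activation above the mean of all tested compounds plus 3 SD, computed per campaign excluding outliers beyond control limits, cut at about 13% in these data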
ADAM10 inh = inhibits human ADAM10; recombinant ADAM10, EDANS/DABCYL FRET peptide cleavage, 3 h; inhibition, % at 7 µM; hit rate 0.62% among 370,000;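 active = inhibition above a per-campaign cutoff equal to the mean of compounds falling between control-based bounds plus 3 SD, cut at about 20% in these data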;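 note: 0% = DMSO wells while the 100% control is not disclosed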
ADAM17 inh = ADAM17 inhibition, QFRET primary screen | P78536 | recombinant ADAM17, EDANS/DABCYL FRET peptide cleavage | inhibition, % at 6.95 µM | hit rate 0.83% among 370,000 | AID 720648;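 active = inhibition above the mean of compounds lying between control limits plus 3 SD, set per campaign, cut at about 8.5% in these data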;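 note: 0% = DMSO-only wells as the low control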
Target sequence (P78536 215-824 limits assumed): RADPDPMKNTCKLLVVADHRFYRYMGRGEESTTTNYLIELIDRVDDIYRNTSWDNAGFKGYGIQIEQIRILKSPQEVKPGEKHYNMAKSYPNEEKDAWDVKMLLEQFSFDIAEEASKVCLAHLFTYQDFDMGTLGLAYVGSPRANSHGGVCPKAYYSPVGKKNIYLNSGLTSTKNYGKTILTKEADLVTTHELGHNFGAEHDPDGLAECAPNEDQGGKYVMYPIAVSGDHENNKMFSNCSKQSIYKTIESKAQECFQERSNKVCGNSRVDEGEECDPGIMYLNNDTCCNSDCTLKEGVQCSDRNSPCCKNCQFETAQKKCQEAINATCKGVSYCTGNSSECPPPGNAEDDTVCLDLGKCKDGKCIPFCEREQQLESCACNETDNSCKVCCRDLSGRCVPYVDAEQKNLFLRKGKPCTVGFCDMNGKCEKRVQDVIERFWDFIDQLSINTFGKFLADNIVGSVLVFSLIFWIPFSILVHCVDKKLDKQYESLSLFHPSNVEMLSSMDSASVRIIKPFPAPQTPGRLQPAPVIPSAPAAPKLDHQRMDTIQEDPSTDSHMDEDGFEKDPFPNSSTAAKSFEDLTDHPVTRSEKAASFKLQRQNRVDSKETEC
* = called active by the depositor; i = inactive; x = no result given.

SMILES | GRIN3A LBD mod | FAS-TE inh | proKLK7 act | ADAM10 inh | ADAM17 inh
O=C(c1cccc(C(F)(F)F)c1)N1CC[C@H]2[C@H](CCCN2Cc2ccc(F)cc2)C1 | x | x | 0 | -7 | -2
Cc1ccc(S(=O)(=O)N2CCN(CCc3ccccc3)CC2)c(C)c1 | -1 | 13 | 1 | -1 | 1
COc1ccc(/C=C2/C(=O)C(C)(C(C)C)CCC2C)cc1 (stereo unspecified) | 10* | 27 | 1 | 3 | -7
CN(C)S(=O)(=O)c1cccc(NC(=S)Nc2cc(Cl)cc(Cl)c2)c1 | 11* | 26 | 0 | 4 | -5
Nc1nc(CSC(=S)N2CCN(c3ccccc3)CC2)nc(Nc2ccc(F)cc2)n1 | 25* | 18 | 0 | 4 | 0
COc1cc2c(cc1OC)C(C)N(C(=O)c1cc(C)on1)CC2 (stereo unspecified) | 13* | -5 | 1 | -10 | -2
Oc1[nH]c2ccc(Br)cc2c1N=Nc1ccc(C(F)(F)F)cn1 | 21* | 13 | -1 | -8 | -3
CCCc1cc(-c2n[nH]c(C)c2-c2ccc(C(=O)OCC)o2)c(O)cc1O | 35* | -16 | 0 | -13 | 0
CCC(C)C(Nc1ccc(C(=O)OC)cc1[N+](=O)[O-])C(=O)OC (stereo unspecified) | 12* | 10 | 1 | -1 | 1
COc1cccc(/C=C/C(=O)c2cccc([N+](=O)[O-])c2)c1OC | 10* | 1 | 0 | 4 | 0
COC(=O)[C@]12C[C@H](CC(=O)NCc3cccs3)C(=O)N(Cc3ccco3)C1=C[C@H](C(C)(C)C)O[C@@H]2C | x | x | 1 | -4 | 0
CCc1ccc(C=NN2CCN(Cc3ccc(C)cc3C)CC2)cc1 | x | x | 1 | 5 | 0
COc1cc(C(=O)N/N=C/c2cccc(Oc3ccccc3)c2)ccc1O | 11* | 5 | 0 | 5 | 4
COc1ccc2[nH]cc(CCNC(=O)c3ccc([N+](=O)[O-])cc3)c2c1 | 12* | 24 | -1 | 1 | -5
COc1ccc(-n2c(SCC(=O)N3CCCCC3C)nnc2-c2ccncc2)cc1 (stereo unspecified) | x | x | 1 | -3 | -1
O=C1CCC[C@H]2Cc3nc4cc5c(cc4cc3C[C@]23CCCN13)OCO5 | x | x | x | -42 | -13
Cc1ccc(NC(=S)NNC(=O)CSc2nnc(-c3ccc(C)cc3)n2C2CCCCC2)cc1 | x | x | -1 | 8 | 3
COc1ccc(C(=O)Nc2ccc(NC(=O)c3cccs3)cc2)cc1[N+](=O)[O-] | 24* | -6 | 1 | -4 | -2
Cc1ccc(CNC(=O)O[C@H]2CC[C@@]34CCCN3C(=O)CCC[C@H]4[C@H]2C)cc1 | x | x | x | -3 | -3
COc1cccc(C(=O)Nc2ccc(-c3nc4ccccc4o3)c(O)c2)c1 | 34* | 18 | -56 | -470 | -132
CC1CCCC/C1=N\Nc1ccc(S(N)(=O)=O)cc1[N+](=O)[O-] (stereo unspecified) | -6 | 2 | -1 | -2 | 3
CC(C)(C)N(Cc1cn(Cc2ccccc2)nn1)S(=O)(=O)c1ccc(N2CCCCC2)cc1Br | x | x | 1 | 6 | 2
COc1cccc(Oc2ccc(N)cn2)c1 | -1 | -2 | 0 | -32 | -9
CCOC(=O)c1c(C)n(C)c2cc(-c3ccc(C)cc3)c(O)cc12 | 1 | -1 | -1 | -17 | -6
COc1cc2nc(Nc3ccc(C)c(Cl)c3)nc(N)c2cc1OC | 28* | 2 | -2 | -42 | -24
SMILES | GRIN3A LBD mod | FAS-TE inh | proKLK7 act | ADAM10 inh | ADAM17 inh
COc1ccc(C)cc1NC(=O)C1CCCN(S(=O)(=O)c2ccc3[nH]c(=O)ccc3c2)C1 (stereo unspecified) | 15* | 1 | 1 | -2 | -3
Cc1ccc(CSC(Nc2ccc(F)cc2)=C(C#N)C#N)cc1 | 10 | 21 | 0 | 21* | 6
CC(C)(O)C#Cc1ccc(CNC[C@H]2O[C@@H](n3cnc4c(N)ncnc43)[C@H](O)[C@@H]2O)s1 | 13* | -12 | 0 | -11 | -4
OC(c1ccc(F)cc1)c1nc(/C=C/c2ccccc2)cs1 (stereo unspecified) | x | 16 | 0 | 7 | 5
CC1CCC2(CC1)CCN(CCCOC(=O)NCc1ccc(Cl)cc1)C2=O (stereo unspecified) | x | x | 1 | 4 | 5
O=[N+]([O-])c1cccc(/C=N/Nc2cc(Cl)nc(-c3ccccc3)n2)c1 | 28* | 30 | 0 | 0 | -1
COc1ccc([N+](=O)[O-])cc1NC(=O)C(C)N(C)Cc1ccc(Br)cc1 (stereo unspecified) | -5 | 42 | 0 | -6 | -4
Cc1cccc(NC(=O)c2nc[nH]c2C(=O)NCCCCNC(=O)c2[nH]cnc2C(=O)Nc2cccc(C)c2)c1 | 13* | -1 | 0 | 5 | -1
CCC(C)Cn1cnc2c(Sc3c([N+](=O)[O-])ncn3C)nc(N)nc21 (stereo unspecified) | 0 | -2 | 0 | -1 | 0
Cc1ccc2c(CN3CCN(Cc4ccc5c(c4)OCO5)CC3)cc(=O)oc2c1C | -1 | 20 | 1 | -3 | -2
Cc1nc(N/N=C/c2ccc(O)cc2)c2cnn(-c3ccccc3)c2n1 | 12* | 10 | -2 | -30 | -12
O=C(Nc1ccc(F)cc1)OCc1cn(Cc2ccc(F)c(F)c2)nn1 | x | x | 0 | 6 | 2
OC[C@@H]1[C@@H](c2ccccc2)C(c2ccccc2)=NN1c1ccccc1 | 3 | 23 | -45 | i | i
COc1ccc(/C=C/C(=O)c2oc3ccc(F)cc3c2C)cc1 | 13* | 10 | x | x | x
Cc1cc(=O)oc2c(C)c(OCC(=O)N3CCN(C(=O)C4COc5ccccc5O4)CC3)ccc12 (stereo unspecified) | 0 | 3 | -1 | -117 | -35
CN1CCc2c(sc(NC(=O)CS(=O)(=O)c3ccccc3)c2C(N)=O)C1 | 18* | -8 | 1 | -16 | -12
CCCC(C)NC(=O)CC1Oc2ccccc2NC1=O (stereo unspecified) | x | x | -1 | -8 | 1
c1ccc2cc3[nH]c(CNc4nc(N5CCOCC5)nc5c4ncn5-c4ccsc4)nc3cc2c1 | x | x | x | 9 | 6
COc1ccc(/C=C/C(=O)NC(=S)Nc2cc([N+](=O)[O-])ccc2O)cc1OC | 19* | 6 | 0 | 4 | -2
O=S(=O)(NN=Cc1ccc(O)cc1O)c1cc(Cl)c(Cl)cc1Cl | 22* | 2 | -4 | -21 | -8
COC(=O)C[C@H]1CC[C@H]2[C@H](COc3ccc(NS(=O)(=O)c4ccccc4C)cc3C(=O)N2C)O1 | x | x | 0 | 0 | -1
COc1ccc(S(=O)(=O)N2CCCCCC2)c2ccccc12 | x | x | 1 | 9 | 4
CCCC(=O)Nc1nc2ccc(OC)cc2s1 | 0 | -3 | 0 | 3 | 1
Cc1cc(-c2n[nH]c(=S)n2N=Cc2cccc(Oc3ccccc3)c2)n[nH]1 | x | x | 0 | -3 | -1
C=CCN(C)C(C#CCCCC)c1ccccc1 (stereo unspecified) | x | x | x | -4 | -7
Oc1ccc(Nc2nc(-c3ccc(O)cc3)cs2)cc1 | 12* | 4 | -1 | -7 | -4
